# Test results taken from PubChem BioAssay (Tox21).
# Records with an inconclusive call do not appear. Entries that show only a call come without a potency. Unmarked numbers belong to inactive results. Calls of active or inactive are those of the source. Unless noted, calls come from the whole dose curve.
# Target: Nuclear receptor subfamily 1 group I member 2 (Rattus norvegicus) (UniProt Q9R1A7)
# Assay: Rat pregnane X receptor (rPXR) activation by small molecules, qHTS assay (AID 1346983; active = well fitted curve in the direction sought with a large enough effect in the repeat runs; an effect the other way counts as inactive or inconclusive; note: nearly all actives have a fitted effect of over 20% in size)
# Settings: rPXR luciferase reporter cells, One-Glo luminescence, 24 h; max activation: active compounds read high
# Summary of the method: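 Cell-based rPXR luciferase reporter assay, 2,000 cells per well, rested 5hr at 37 C before compound addition in DMSO, then 24 hr at 37 C. One-Glo reagent was added and luminescence read after 30 min at room temperature.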
# Chain of Nuclear receptor subfamily 1 group I member 2 (Rattus norvegicus) (Q9R1A7 whole entry, looked up): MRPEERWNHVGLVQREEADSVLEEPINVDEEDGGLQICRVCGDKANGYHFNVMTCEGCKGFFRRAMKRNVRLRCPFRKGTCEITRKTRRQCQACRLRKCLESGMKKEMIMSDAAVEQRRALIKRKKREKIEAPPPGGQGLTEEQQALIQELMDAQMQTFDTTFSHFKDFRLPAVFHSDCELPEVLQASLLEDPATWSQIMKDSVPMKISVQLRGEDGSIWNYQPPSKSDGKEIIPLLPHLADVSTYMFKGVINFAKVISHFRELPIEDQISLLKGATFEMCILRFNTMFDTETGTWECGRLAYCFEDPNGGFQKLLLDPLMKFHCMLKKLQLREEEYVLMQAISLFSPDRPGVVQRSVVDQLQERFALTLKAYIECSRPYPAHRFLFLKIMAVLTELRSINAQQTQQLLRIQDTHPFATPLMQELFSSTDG
row,Structure (SMILES),max activation
1,CN1CCc2cc(Cl)c(O)cc2[C@H]2c3ccccc3CC[C@@H]21,0.833%
2,CCN(CC)CCN1C(=O)CN=C(c2ccccc2F)c2cc(Cl)ccc21,8.1%
3,Oc1ccc2[nH]cc(CCCCN3CC=C(c4ccccc4)CC3)c2c1,4.09%

# Target: Nuclear receptor subfamily 1 group I member 2 (Homo sapiens) (UniProt O75469)
# Assay: CYP3A4 induction through human pregnane X receptor (PXR) by small molecules, qHTS assay (AID 1346984; active = well fitted curve in the direction sought with a large enough effect in the repeat runs; an effect the other way counts as inactive or inconclusive; note: nearly all actives have a fitted effect of over 40% in size; note: potency is the fitted concentration of half-maximal effect)
# Settings: DPX-2 HepG2 PXR, CYP3A4-luciferin luminescence, 24 h; series mostly up to 46.1 µM
# Summary of the method: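 Quantitative HTS in DPX-2 cells, i.e. HepG2 transfected with PXR response element and CYP3A4-promoter luciferase. Compounds in DMSO incubated 24hr at 37C; then P450-Glo CYP3A4 substrate, 3uM final, 3hr; One-Glo luminescence.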
row,Structure (SMILES),Potency
1,CN1CCc2cc(Cl)c(O)cc2[C@H]2c3ccccc3CC[C@@H]21,2.24 µM (active)
2,CCN(CC)CCN1C(=O)CN=C(c2ccccc2F)c2cc(Cl)ccc21,inactive
3,ClC1=C(Cl)[C@]2(Cl)[C@@H]3[C@H]4C[C@H]([C@@H]5O[C@H]45)[C@@H]3[C@@]1(Cl)C2(Cl)Cl,inactive

# Target: Nuclear receptor subfamily 1 group I member 2 (Homo sapiens) (UniProt O75469)
# Assay: Human pregnane X receptor (PXR) activation by small molecules, qHTS assay (AID 1346985; active = well fitted curve in the direction sought with a large enough effect in the repeat runs; an effect the other way counts as inactive or inconclusive; note: potency is the fitted concentration of half-maximal effect; nearly all actives have a fitted effect of over 40% in size)
# Settings: DPX-2 HepG2 CYP3A4-luciferase, 24 h; series mostly up to 38.3 µM
# Summary of the method: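 DPX-2 cells (HepG2 co-transfected with a PXR response element and a CYP3A4-promoter luciferase construct) were seeded at 2,000 per well, rested 5 hr at 37C, then exposed to DMSO-dissolved compounds for 24 hr. Activation was read as luciferase luminescence.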
row,Structure (SMILES),Potency
1,CN1CCc2cc(Cl)c(O)cc2[C@H]2c3ccccc3CC[C@@H]21,2.24 µM (active)
2,CCN(CC)CCN1C(=O)CN=C(c2ccccc2F)c2cc(Cl)ccc21,14.1 µM (active)
3,ClC1=C(Cl)[C@]2(Cl)[C@@H]3[C@H]4C[C@H]([C@@H]5O[C@H]45)[C@@H]3[C@@]1(Cl)C2(Cl)Cl,25.1 µM (active)

# Target: Acetylcholinesterase (Homo sapiens) (UniProt P22303)
# Assay: Acetylcholinesterase (AChE) small molecule antagonists: colormetric cell-based qHTS assay (AID 1347395); note: nearly all actives have a fitted effect of over 30% in size; note: potency is the fitted concentration of half-maximal effect
# Settings: SH-SY5Y cells AChE activity, colorimetric (Ellman); series mostly up to 115 µM
# Summary of the method: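 AChE inhibition read colorimetrically via DTNB–thiocholine in SH-SY5Y cells. Compound 30 min, substrate 90 min, both 37 C.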
# Chain of Acetylcholinesterase (Homo sapiens) (P22303 whole entry, looked up): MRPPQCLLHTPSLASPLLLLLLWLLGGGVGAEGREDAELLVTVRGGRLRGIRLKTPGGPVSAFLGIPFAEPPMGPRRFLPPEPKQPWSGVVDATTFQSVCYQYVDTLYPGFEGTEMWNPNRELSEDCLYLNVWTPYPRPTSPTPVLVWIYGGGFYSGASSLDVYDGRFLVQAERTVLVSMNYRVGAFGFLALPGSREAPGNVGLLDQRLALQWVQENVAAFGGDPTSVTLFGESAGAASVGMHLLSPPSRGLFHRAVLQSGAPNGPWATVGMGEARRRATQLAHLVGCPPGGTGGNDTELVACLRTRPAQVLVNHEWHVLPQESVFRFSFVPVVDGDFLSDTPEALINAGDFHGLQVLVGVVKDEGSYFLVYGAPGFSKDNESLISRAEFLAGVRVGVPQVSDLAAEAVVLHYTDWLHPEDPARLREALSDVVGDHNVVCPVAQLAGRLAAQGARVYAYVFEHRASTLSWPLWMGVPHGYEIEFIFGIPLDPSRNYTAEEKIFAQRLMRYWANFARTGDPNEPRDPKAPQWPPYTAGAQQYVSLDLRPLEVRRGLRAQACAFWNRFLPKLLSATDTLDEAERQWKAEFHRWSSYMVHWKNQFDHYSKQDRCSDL
row,Structure (SMILES),Potency
1,CN(C)CCc1c[nH]c2ccccc12,inactive
2,CCN(CC)CCN1C(=O)CN=C(c2ccccc2F)c2cc(Cl)ccc21,inactive
3,N#Cc1c[nH]cc1-c1cccc2c1OC(F)(F)O2,inactive
4,O=S1OCC2C(CO1)C1(Cl)C(Cl)=C(Cl)C2(Cl)C1(Cl)Cl (stereo unspecified),inactive
5,CCCCCCC[CH2][Sn]([Cl])([Cl])[CH2]CCCCCCC,inactive
6,CC1=C2C[C@H]3[C@@H](CC=C4C[C@@H](O)CC[C@@]43C)[C@@H]2CC[C@]12O[C@@H]1C[C@H](C)CN[C@H]1[C@H]2C,inactive
7,CO/N=C(\C(=O)OC)c1ccccc1CO/N=C(\C)c1cccc(C(F)(F)F)c1,inactive
8,C#CCC1=C(C)C(OC(=O)C2C(C=C(C)C)C2(C)C)CC1=O (stereo unspecified),inactive
9,c1ccc(N=NNc2ccccc2)cc1,inactive
10,C[C@]12Cc3cn[nH]c3C[C@@H]1CC[C@@H]1[C@@H]2CC[C@@]2(C)[C@H]1CC[C@]2(C)O,inactive
11,Nc1ccc(N=Nc2ccccc2)cc1,inactive
12,c1csc(-c2ccc(-c3cccs3)s2)c1,inactive
13,COc1ccc2c(c1OC)C(=O)O[C@@H]2[C@H]1c2cc3c(cc2CCN1C)OCO3,inactive
14,CN1C2CCC(C)(C)C1CC(OC(=O)C(O)(c1cccs1)c1cccs1)C2 (stereo unspecified),inactive
15,CC(C)(C)c1ccc(OP(=O)(Oc2ccccc2)Oc2ccccc2)cc1,31.9 µM (active)
16,C=Cc1cccc(CCl)c1,inactive

row,Structure (SMILES),Potency
1,C[C@H]1[C@H](c2ccc(Cl)cc2)SC(=O)N1C(=O)NC1CCCCC1,inactive
2,Clc1ccc(C(c2ccc(Cl)cc2)C(Cl)Cl)cc1,inactive
3,CSC1=N[C@@](C)(c2ccccc2)C(=O)N1Nc1ccccc1,inactive
4,ClC1=C(Cl)[C@]2(Cl)[C@@H]3[C@H]4C[C@H]([C@@H]5O[C@H]45)[C@@H]3[C@@]1(Cl)C2(Cl)Cl,inactive
5,S=C=NCCc1ccccc1,inactive
6,Cc1ccccc1OP(=O)(Oc1ccccc1C)Oc1ccccc1C,inactive
7,CCOP(=S)(NC(C)C)Oc1ccccc1C(=O)OC(C)C (stereo unspecified),inactive
8,O=[N+]([O-])c1cccc2cccc([N+](=O)[O-])c12,20.1 µM (active)
9,CCN(CC)Cc1nccn1-c1ccc([N+](=O)[O-])cc1C(=O)c1ccccc1Cl,inactive
10,Cc1cc(C2CC2)nc(Nc2ccccc2)n1,inactive
11,FC(F)C(F)(F)OCC(Cn1cncn1)c1ccc(Cl)cc1Cl (stereo unspecified),inactive
12,Cc1ccc2cc3c(ccc4ccccc43)c3c2c1CC3,inactive
13,CCCCCCCc1ccc(O)cc1,inactive
14,CCN(CC)CCc1c[nH]c2ccccc12,inactive
15,c1ccc(Nc2ccc(Nc3ccccc3)cc2)cc1,inactive
16,CCOP(=O)(Sc1ccccc1)Sc1ccccc1,3.99 µM (active)
